About 83,000 compounds went through this panel and 20% of them were active in at least one assay; those are over-represented in the sample as a whole.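 Negative percent growth values reflect cell death: -40 means 40% of the cells present at the start died, and -100 means all died.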 A number with no mark means an inactive call. Active and inactive are the calls of the source. How the source made its calls: active means growth percent below 10; inactive means the rest.
tested on: UO-31 renal; experiment: NCI-60 one-dose screen, 48 h (100 = growth as untreated, 0 = no growth, -100 = all killed); conditions: 10 µM unless noted

Row | SMILES | growth
1 | O=C(Nc1ccc(-n2ccc3c(NC(=O)c4ccccc4)ncnc32)cc1)c1ccc(Cl)c(C(F)(F)F)c1 | 32.7%
2 | CC12CCC3C(CCC4CC(O)CCC43C)C1C/C(=C/O)C(=O)O2 (stereo not drawn) | 91%
3 | O=C1/C(=C/c2cccc3cnccc23)Cc2cc(F)ccc21 | 70.4%
4 | CCc1c(C)c2cc(-n3c(-c4ccc(OC)cc4)csc3=N)c(O)c(C)c2oc1=O | 14.3%
5 | O=C(NCCNc1nccc(-c2c(-c3cccc(O)c3)nc3sccn23)n1)c1ccccc1O | 34.6%
6 | NC(CCCC(N)C(=O)c1ccccc1)C(=O)O (stereo not drawn) | 84.3%
7 | COc1ccc(-c2nnc(SCC(=O)N3CCN(c4cc5c(cc4F)c(=O)c(C(=O)O)cn5C4CC4)CC3)o2)cc1OC | 93.7%
8 | CC(C)(C)C(=O)/C=c1/[nH]c(=O)/c(=C/c2ccccc2O)s1 | 67.4%
9 | O=C1c2ccccc2OC=C(c2ccccc2)N1CCCCN1CCCCC1 | 85.8%
10 | CNCCCOc1c(Br)cc(CCNC(=O)/C(Cc2cc(Br)c(OC)c(Br)c2)=N/O)cc1Br | -44.9% (active)
11 | COc1ccc(-c2nnc(SCC(=O)Nc3ccc(C(=O)/C=C/c4ccc(OC)c(OC)c4)cc3)o2)cc1 | 73.8%
12 | COc1cc(-c2nc(SCC(=O)Nc3ccc(C(C)=O)cc3)[nH]c(=O)c2C#N)cc(OC)c1OC | 49.3%
13 | O=C1OC(N(Cc2ccc(Cl)cc2)c2ccccc2)c2ccccc21 (stereo not drawn) | 94.5%
14 | O=C(NNC(=O)c1ccc([N+](=O)[O-])cc1)c1ccc([N+](=O)[O-])cc1 | 95.4%
15 | CCOC(=O)C1=C(N)Oc2cc(OC)ccc2C1c1ccc(F)c(F)c1 (stereo not drawn) | 44.2%
16 | Cc1c(Cl)ccc2c(C(=O)Cl)cc(-c3ccccc3)nc12 | 90.1%
17 | CCCCCCCCCCCCCCCC(=O)NS(=O)(=O)OC[C@H]1O[C@@H](n2cnc3c(N)ncnc32)[C@H](O)[C@@H]1O | -69.8% (active)
18 | COc1ccc(-c2nnc(NC(=O)CN3CCN(c4cc5c(cc4F)c(=O)c(C(=O)O)cn5C4CC4)CC3)s2)cc1OC | 89.4%
19 | O=S(=O)(CCN1CCOCC1)Nc1cc(-c2ccc3ncnc(Nc4ccc(F)c(Cl)c4)c3c2)cnc1Cl | -8.69% (active)

Row | SMILES | growth
20 | C[C@]12O[C@H]1[C@H](O)c1c(cc(O)c3c1C(=O)c1cccc(O)c1-3)C2=O | 91.1%
21 | COc1ccc(OCC(O)CN2CCN(c3ccc(Cl)cc3)CC2)cc1 (stereo not drawn) | 76%
22 | COc1ccc2c(c1)O/C(=C/c1ccc(OCC(=O)Nc3ccc(S(N)(=O)=O)cc3)cc1)C2=O | 85.6%
23 | O=C1COc2ccccc2C(=O)N1CCCCN1CCCCC1 | 91.7%
24 | CCn1c(SCC(=O)c2ccc(Br)cc2)nnc1-c1cc2c([nH]c3ccccc32)c(-c2cccc(O)c2)n1 | 70.4%
25 | CC(C)CNCC(O)COc1ccc(C(C)(C)c2ccc(OCC(O)CNCC(C)C)cc2)cc1 (stereo not drawn) | -32.2% (active)
26 | CC[C@H]1[C@@H]2C=C[C@@H]3[C@H]4C/C=C\C(=O)NCCC[C@@H]5NC(=O)/C(=C(O)/C=C/[C@@H]4C[C@@H]3[C@H]2C[C@H]1C)C5=O | -78.2% (active)
27 | Cc1cc(-c2ccccc2)nc2ccccc12 | 77%
28 | CCn1c(SC)nnc1-c1cc2c([nH]c3ccccc32)c(-c2cccc(O)c2)n1 | 24.1%
29 | O=C(O)c1ccc(-c2nn(-c3ccc(C(=O)O)cc3)cc2/C=N/Nc2c(F)c(F)cc(F)c2F)cc1 | 92.4%
30 | CCN(CC)CCNCC(O)Cc1ccc(OC)cc1 (stereo not drawn) | 82.6%
31 | Nc1ncnc2c1ncn2C1OC(COC(c2ccccc2)(c2ccccc2)c2ccccc2)C(O)C1O (stereo not drawn) | 80.5%
32 | O=C(Nc1cccc(-n2ccc3c(NC(=O)c4ccccc4)nccc32)c1)c1cc(N2CCOCC2)cc(C(F)(F)F)c1 | 9.78% (active)
33 | Nn1c(CN2CCN(c3cc4c(cc3F)c(=O)c(C(=O)O)cn4C3CC3)CC2)n[nH]c1=S | 91.7%
34 | CCOC(=O)c1[nH]c(-c2ccc(Cl)cc2)cc1-c1cccnc1 | 21%
35 | O=c1c2ccccc2[nH]n1Cc1ccc2c(c1)OCO2 | 92.7%
36 | Cc1ncc(CO)c(C(=O)O)c1O | 84.8%
37 | CCN(CC)CCN1C(=O)c2c(c3c4ccccc4[nH]c3c3[nH]c4ccccc4c23)C1=O | 71.3%
38 | C=CCn1c(SCC(=O)Nc2ccc(C(=O)/C=C/c3cc(OC)c(OC)c(OC)c3)cc2)nnc1-c1ccc(OC)cc1 | -79.6% (active)

tested on: TK-10 renal; experiment: as above; conditions: 10 µM unless noted

Row | SMILES | growth [%]
39 | CC12CCC3C(CCC4CC(O)CCC43C)C1C/C(=C/O)C(=O)O2 (stereo not drawn) | 89.4
40 | CCc1c(C)c2cc(-n3c(-c4ccc(OC)cc4)csc3=N)c(O)c(C)c2oc1=O | 64.7
41 | NC(CCCC(N)C(=O)c1ccccc1)C(=O)O (stereo not drawn) | 86.7
42 | CNCCCOc1c(Br)cc(CCNC(=O)/C(Cc2cc(Br)c(OC)c(Br)c2)=N/O)cc1Br | 34.7
43 | COc1ccc(-c2nnc(SCC(=O)Nc3ccc(C(=O)/C=C/c4ccc(OC)c(OC)c4)cc3)o2)cc1 | 95.9
44 | O=C(NNC(=O)c1ccc([N+](=O)[O-])cc1)c1ccc([N+](=O)[O-])cc1 | 96.1
45 | CCOC(=O)C1=C(N)Oc2cc(OC)ccc2C1c1ccc(F)c(F)c1 (stereo not drawn) | 63.3
46 | Cc1c(Cl)ccc2c(C(=O)Cl)cc(-c3ccccc3)nc12 | 105
47 | COc1ccc2c(c1)O/C(=C/c1ccc(OCC(=O)Nc3ccc(S(N)(=O)=O)cc3)cc1)C2=O | 115
48 | CC(C)CNCC(O)COc1ccc(C(C)(C)c2ccc(OCC(O)CNCC(C)C)cc2)cc1 (stereo not drawn) | 66.6
49 | Cc1cc(-c2ccccc2)nc2ccccc12 | 135
50 | O=C(O)c1ccc(-c2nn(-c3ccc(C(=O)O)cc3)cc2/C=N/Nc2c(F)c(F)cc(F)c2F)cc1 | 98.1
51 | CCN(CC)CCNCC(O)Cc1ccc(OC)cc1 (stereo not drawn) | 88
52 | Nn1c(CN2CCN(c3cc4c(cc3F)c(=O)c(C(=O)O)cn4C3CC3)CC2)n[nH]c1=S | 93.8
53 | Cc1ncc(CO)c(C(=O)O)c1O | 81.2
